Bioassay records deposited in PubChem BioAssay by National Center for Advancing Translational Sciences (NCATS).
CHX counter: Cycloheximide Counterscreen for Small Molecule Inhibitors of Shiga Toxin; cell reporter, cycloheximide protein synthesis inhibition counterscreen; max response, %; actives 12% (n = 300,000); in the data active = max response mostly above about 13%, no sharp cut-off; inactive = mostly below about 14%; also: read at 38.3 µM for the half of the compounds with a filed dose; 0% is about no effect
Marburg entry inh: qHTS for inhibitors of binding or entry into cells for Marburg Virus; Marburg virus pseudotyped entry inhibition, cell reporter; Potency, µM (doses to about 37.8 µM), without a hit: at the top dose activity change, negative = inhibition, most hits filed as inhibitors; actives 1.8% (n = 300,000); AID 540276, 2011; calls by dose curve; tested in HEK293 cells; also: potency is read from the fitted curve at half-maximal effect; % is scaled to controls: 0 for no effect and ±100 for the full control effect
Lassa entry inh: qHTS for Inhibitors of binding or entry into cells for Lassa Virus; Potency, µM (titrated, usually from 37.9 µM), inactives show at the top dose activity change, negative = inhibition, most hits filed as inhibitors; Lassa virus pseudotype entry inhibition, cell reporter; AID 540256, 2011; actives 1.2% (n = 300,000); calls by dose curve; tested in HEK293 cells; also: potency is read from the fitted curve at half-maximal effect; % is scaled to controls: 0 for no effect and ±100 for the full control effect; nearly all actives have a fitted effect of over 50% in size
Shiga toxin inh: A qHTS for Small Molecule Inhibitors of Shiga Toxin; AID 2315, 2010; Vero cells, Shiga toxin protein synthesis inhibition reporter; inhibition, % at 38.7 µM; actives 9.2% (n = 290,000); in the data active = inhibition mostly above about 28%, no sharp cut-off; inactive = mostly below about 43%; also: 0% is about no effect
AMA1 RON2 block: qHTS for Inhibitors of AMA1-RON; Towards Development of Antimalarial Drug Lead: Primary Screen. Potency, µM (highest dose often 58.2 µM), for inactives: at the highest dose activity change, negative = inhibition, hits mostly inhibitors. AID 720542, 2013. AlphaScreen AMA1-biotinylated RON2 peptide binding. Plasmodium falciparum AMA1 (3D7) - RON2 peptide interaction. actives 0.2% (n = 360,000); active = well fitted inhibition curve with a large enough effect; inconclusive = small, poorly fitted or top-dose-only effect; inactive = no such curve, though single readings can be large or run the other way;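 also: potency is read from the fitted curve at half-maximal effect; 0% = vehicle wells and -100% = peptide control; nearly all actives have a fitted effect of over 45% in size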
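AMA1 (3D7) with his tag at 25 nM final met compounds first, then biotinylated RON2 peptide at 25 nM; detection used donor plus acceptor beads, 10 µg/mL apiece, read by AlphaScreen after 30 min at room temperature.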
The depositor's hits bear a star; ? = inconclusive; . = not tested or not shown; [ ] = another dose, or the depositor's remark. This is one part of a sample in which hits are shown more often than they occur.

SMILES	CHX counter	Marburg entry inh	Lassa entry inh	Shiga toxin inh	AMA1 RON2 block
Cc1[nH]c(=O)[nH]c(=O)c1NC(=O)CSc1ncccc1-c1nc2ccccc2[nH]1	20	1%	-22%	49	-8%
COCC(=O)Nc1nnc(C2CCCCC2)s1	20*	1%[46.1 µM]	0%	53*	0%
O=C(COC(=O)COc1ccc(Cl)cc1)Nc1ncc(Br)s1	.	10%[46.1 µM]	15%	.	-12%
O=C(NC(=S)Nc1nc(-c2ccc(Br)cc2)cs1)c1ccco1	1	?	28%[46.1 µM]	25	4%
COc1cc2cc(CN(Cc3nnnn3C3CCCC3)C3CCCC3)c(=O)[nH]c2cc1OC	-3	.	.	-4	.
CCCCC(=O)Nc1cccc(NC(=O)CC)c1	2	-1%[46.1 µM]	?	-5	26%
Cc1ccc(-c2csc(NC(=O)CSc3nc(C)cs3)n2)cc1	42*	7%	26%	111*	-23%
CCN=c1scc(C)n1/N=C/c1ccsc1	47*	-1%	-12%	104*	-17%
Cc1ccc(C(=O)N2Cc3ccccc3CC2C(=O)O)cc1 (stereo not given)	-3	4%	4%	-5	-6%
Cc1ccc(-c2nc(NC(=O)CSc3ncnc4sc5c(c34)CCC(C)C5)ns2)cc1 (stereo not given)	.	29%[46.1 µM]	24%[46.1 µM]	.	.
S=c1[nH]c2ccc(Cc3ccc4[nH]c(=S)[nH]c4c3)cc2[nH]1	0	?	-20%[46.1 µM]	-11	92%
Cc1nn(Cc2ccc([N+](=O)[O-])cc2)c(=O)n1-c1cccc(Cl)c1	-1	-1%[46.1 µM]	9%	-13	-2%
COc1ccccc1-n1c(=O)n(C)c2c(C(N)=O)nc(-c3cc(OC)c(OC)c(OC)c3)nc21	.	.	25%[46.1 µM]	.	.
O=C1/C(=C/c2ccncc2)CCc2ccccc21	34*	.	.	56*	1%
CCOC(=O)C1(C)CCCN1C(=O)c1cccc2ccccc12 (stereo not given)	.	.	.	.	-6%
COC(=O)c1c(-c2cccc(C)c2)csc1NC(=O)C1CCCO1 (stereo not given)	27*	?	-2%	15	-27%
CCOC(=O)C(C)n1cnc2c(nnn2-c2ccc(OC)cc2)c1=O (stereo not given)	32*	13%	15%	86*	6%
CN1CCN(C(=O)/C=C/c2ccc(Cl)c(Cl)c2)CC1	37*	-1%[46.1 µM]	?	30	6%
COc1ccccc1CCNS(=O)(=O)CCNC(=O)c1ccccc1	.	1%	3%	.	6%
CCc1ccccc1-n1c(SCC(=O)Nc2ccc3c(c2)OCCO3)nc2[nH]ncc2c1=O	53*	-1%	?	112*	-2%
CC1CC1C(=O)OCC(=O)NC(=O)NC12CC3CC(CC(C3)C1)C2 (stereo not given)	43*	?	-2%	86*	-2%
Cc1cc(OCc2cn3cccnc3n2)ccc1Cl	71*	?	?	65*	-27%
Cc1cc(C)cc(C(=O)O/N=C(\N)c2ccc(Br)cc2)c1	12	-26%	?	16	3%
COc1ccc(OC)c(S(=O)(=O)NC(=O)C2(C)CCN2C(=O)Cc2ccccc2)c1 (stereo not given)	.	.	.	.	-1%
CN(C)c1ccc(CNC(=O)c2cccc(NC(=O)N3CCSc4ncccc43)c2)cc1	.	.	-15%[46.1 µM]	.	.
SMILES	CHX counter	Marburg entry inh	Lassa entry inh	Shiga toxin inh	AMA1 RON2 block
COc1ccc(/C=N/Nc2ncc(C(F)(F)F)cc2Cl)cc1OC	5	13µM*	3%	20	0%
Cc1ccccc1OCC(=O)NCC(c1cccs1)N1CCOCC1 (stereo not given)	.	-11%[46.1 µM]	-19%	.	10%
Cc1nc(CN(C)C(=O)CC2C(=O)NCCN2Cc2ccc(-c3ccccc3)cc2)cs1 (stereo not given)	18	10%	-17%	26*	12%
CN(C)C1NC(=O)c2cc(-c3ccccc3)sc2N1 (stereo not given)	17*	?	10%	31	2%
O=C(O)c1ccc2c(c1)[C@@H]1C=CC[C@@H]1[C@H](c1ccccn1)N2	.	-4%	8%	.	13µM*
CCN(CC)C(=O)Cn1c(=O)n(Cc2ccc(C(=O)NCc3ccccc3Cl)cc2)c(=O)c2ccccc21	.	?	-19%[46.1 µM]	.	.
COC(=O)COc1ccc2c(c1)O/C(=C\c1ccco1)C2=O	29*	16%	8%	38*	-18%
O=C(NCC1CCCO1)c1cc2c(s1)CCC2 (stereo not given)	52*	.	.	89*	0%
Cc1nn(-c2ccccc2)c(C)c1/C=N/NC(=O)c1cnccn1	16*	.	.	40	31%
COc1ccc(CNC(=O)CCCc2ccccc2)cc1	4	-18%	5%	11	2%
O=C(c1cc(-c2cccc(Cl)c2)on1)N1CCN(c2ccccc2)CC1	15	?	12%[46.1 µM]	24	0%
CCc1cc2c(=O)n(Cc3ccco3)c(SCc3c(C)noc3C)nc2s1	12*	?	?	42*	9%
CC1(C(=O)OCC(=O)Nc2ccccc2Cl)CC1(Cl)Cl (stereo not given)	18*	6%[46.1 µM]	?	62*	26%
O=[N+]([O-])c1ccc(CNc2ccc(Cl)cc2)s1	13*	?	3.5µM*	28	-21%
O=C(Nc1cc(Cl)ccc1N1CCOCC1)c1ccc(Br)o1	69*	-21%	0%	65*	4%
Cc1ccc(Nc2cc(C)nc3nncn23)c(C)c1	.	0%[46.1 µM]	2%[46.1 µM]	.	.
O=C1CCCC/C1=N\Nc1ccc(OCc2ccccc2)cc1	21*	4%	-23%	56*	3%
COc1ccccc1C=NNC(=O)c1ccccc1OCCOc1ccccc1	.	?	?	.	7%
CCC(=O)c1ccc(OCC(=O)O)cc1	-3	-3%	-13%	35	30%
CSc1cccc(NC(=S)NC(=O)CCc2ccccc2)c1	23*	.	.	22	81%
COc1cccc(/C=N/NC(=O)CN2CC(c3ccccc3)CC2=O)c1O (stereo not given)	34*	?	?	40*	26%[2.32 µM]
Cc1ccc(Cn2ccsc2=NC(=O)CCl)cc1	32*	.	.	45*	1%
COc1ccccc1OCCSc1nc(C)c(Cc2ccccc2)c(=O)[nH]1	1	.	.	-4	-8%
C=CCn1c(-c2ccc(C)cc2)nc2ccccc21	9	-3%	22%	26	19%
Cc1cccc(N=Nc2c(C)[nH]n(C(N)=S)c2=O)c1C	19	.	.	13	.
Cc1ccccc1CNCCCSc1nnnn1-c1ccccc1	.	9%[46.1 µM]	-2%[46.1 µM]	.	.
